From PubChem BioAssay
RN4220 kill: kills Staphylococcus aureus RN4220. S. aureus RN4220 growth, OD600, 16 h. inhibition, % (test concentration not listed). 0.33% of 330,000 active. AID 1259311; in the data active = inhibition above about 85%;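 also: plate controls were untreated cells for no effect and reference antibiotic for full effect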
Mtb hypoxia inh: inhibitors of hypoxia-regulated fluorescent reporter in Mycobacterium tuberculosis | 0.1% of 300,000 active | fluorescence inhibition, % (concentration not given with the values) | M. tuberculosis hypoxia-regulated fluorescent reporter, fluorescence; in the data active = fluorescence inhibition mostly above about 23%, no sharp cut-off; inactive = mostly below about 17%
Sa ugtP lethal: growth inhibition of S. aureus ugtP deletion strain. S. aureus RN4220 ugtP deletion, OD600 growth, 16 h. growth inhibition, % (test concentration not listed). 0.54% of 330,000 active. AID 1259309; in the data active = growth inhibition above about 68%;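 also: plate controls were untreated wells for no effect and antibiotic for full effect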
Starred values were filed as active, the others as inactive; . = no result given. Hits are enriched below; roughly 0.68% of the tested compounds scored in any of these assays.

SMILES	RN4220 kill	Mtb hypoxia inh	Sa ugtP lethal
O=C(C=Cc1ccco1)NC(=S)Nc1cc(C(F)(F)F)ccc1N1CCOCC1	-4	-1	96*
CCOc1ccc(-c2ccc(/C=C3/C(=N)N4C=CSC4=NC3=O)o2)c([N+](=O)[O-])c1	8	1	40
O=c1oc2cc(Cl)ccc2n1CSc1nc2ccccc2s1	85*	.	86
Cc1ccc(C=NNC(=O)C(NC(=O)c2ccccc2)c2n[nH]c(=O)c3ccccc23)cc1 (stereo not given)	19	-10	-5
CCN1C(=O)C2C(c3ccc(Cl)cc3)N3C(=O)CN(CCOC)C(=O)[C@@]3(Cc3ccccc3)C2C1=O (stereo not given in full)	5	3	3
COc1cccc(C(=O)Nc2ccccc2N2CCCC2)c1	5	14	-7
C=C1CCN(C(C(=O)NCc2ccc(Cl)cc2)C(C)C)S(=O)(=O)c2ccccc21 (stereo not given)	8	3	6
O=C(NN=Cc1cccc([N+](=O)[O-])c1)c1ccc(Br)cc1	0	0	-6
COC(=O)C(NC(=O)OC1C(=O)c2ccc(OC)cc2OC1c1cccc(C(F)(F)F)c1)C(C)C (stereo not given)	5	6	3
CN(C)S(=O)(=O)c1cccc(NC(=S)Nc2ccc(Cl)cc2Cl)c1	8	1	-16
C#CCNC(=O)C1=CC(c2ccccc2)CC(OCc2ccc(CO)cc2)O1 (stereo not given)	2	17	0
COc1ccc(NC(=O)Nc2cccc3c2OC(CN(C)C(=O)Nc2ccc(C(F)(F)F)cc2)C(C)CN(C(C)CO)C3=O)cc1 (stereo not given)	-4	2	4
Cn1c(SCC(=O)NN=Cc2cc([N+](=O)[O-])ccc2O)nnc1-c1ccccc1	80	3	72
O=[N+]([O-])c1ccccc1C=NNC1=NCCN1	2	-12	2
CN1CC2C3C(=O)N(C)C(=O)C3[C@](C)(C1=O)N2C(=O)c1ccc(C(F)(F)F)cc1 (stereo not given in full)	8	19	3
CC1CN(C(C)CO)C(=O)c2cc(NC(=O)Nc3ccc(C(F)(F)F)cc3)ccc2OC1CN(C)C(=O)Nc1ccc(C(F)(F)F)cc1 (stereo not given)	-11	14	-23
CCCN(CCC)S(=O)(=O)c1ccc(C(=O)Nc2nnc(-c3cc(OC)cc(OC)c3)o2)cc1	55	.	21
O=c1cc(-c2ccccc2)[nH]n1-c1ccccc1	6	7	-1
CN(C)CCCN1C(=O)c2cccc3c(Br)ccc(c23)C1=O	0	67*	11
CC(C)CC(NC(=O)c1nc[nH]c1C(=O)N1CCN(C(=O)OC(C)(C)C)CC1)C(=O)OCc1ccccc1 (stereo not given)	6	1	5
CC(=NOC(=O)c1ccc(F)cc1)c1sc(-c2ccc(Cl)cc2)nc1C	2	4	4
CCN1/C(=C2\SC(=S)N(Cc3ccccc3)C2=O)Sc2ccccc21	-3	-5	-7
CCCCCCCCSc1n[nH]c(N)n1	-4	14	-1
COC(=O)[C@@]12CCCCN1C(c1ccc(-c3cc(C(C)=O)cs3)cc1)C1C(=O)N(C)C(=O)C12 (stereo not given in full)	-1	-6	4
O=C(NNC1=C(C(=O)C(F)(F)F)CCC1)c1ccc(Br)cc1	101*	7	100*
SMILES	RN4220 kill	Mtb hypoxia inh	Sa ugtP lethal
CN1c2ccsc2C(=NNc2ccc(F)cc2)CS1(=O)=O	83	-3	100*
CS(=O)(=O)N1CCN(c2ccc(NC(=S)NC(=O)c3ccc4c(c3)OCO4)cc2)CC1	7	-2	93*
CCOC(=O)Cc1csc(NN=Cc2ccc(C(F)(F)F)cc2)n1	5	-3	3
N#CC(=C1C(=O)Nc2ccc(Br)cc21)c1ccccn1	6	4	-10
CC(C)c1ccc(C2NCc3ccccc3-n3cccc32)cc1 (stereo not given)	21	-7	74
O=C(CC1CC=CCCC(=O)OCC2CCCN2C1=O)NCCO (stereo not given)	7	-6	0
CC(=O)N(C)c1ccc(NC(=S)NC(=O)/C=C/c2ccco2)cc1	1	10	47
COc1cc(C=CC(=O)OCC2OC(OC3(CO)OC(CO)C(O)C3O)C(O)C(O)C2O)ccc1O (stereo not given)	2	2	-3
O=C(/C=C/c1ccco1)NC(=S)Nc1ccccc1N1CCCC1	-2	-1	99*
COc1cc(C=CC(=O)OCC(=O)Nc2ccccc2Cl)cc(OC)c1OC	6	3	1
O=C(NC(=S)Nc1ccc(NC(=O)c2ccco2)cc1)c1ccccc1	2	3	15
COc1ccc(C=NNC(=O)C2C(=O)NCC2c2ccccc2)cc1O (stereo not given)	0	.	-3
CC(C)=C1SC(N2CCCCC2)=NC1=O	7	.	-1
COc1ccc(NC(=O)COC(=O)c2ccc(N3CCCC3=O)cc2)cc1	2	4	2
CCc1ccc(/C=C/C(=O)C2C(=O)c3ccccc3C2=O)cc1	100*	4	97*
Cc1ccc(C=NNc2nc(C(C)(C)C)cs2)o1	-14	-13	-24
CON=CNC(=O)N1OCC2COc3ccc4ccccc4c3C21 (stereo not given)	3	14	1
COC(=O)c1cn(CCOc2ccc(C)cc2)c2ccccc12	4	3	-21
CCCCCCc1ccc(-c2ncc(N)cn2)cc1	5	5	100*
COc1cc(-n2c(=S)[nH]c3ccccc3c2=O)c(Cl)cc1Cl	-5	.	-58
Cc1c(CC(=O)O)c(=O)oc2c(C)c3occ(-c4ccc(F)cc4)c3cc12	95*	-1	100*
CS(=O)(=O)N1CCN(c2ccccc2NC(=O)c2ccc([N+](=O)[O-])o2)CC1	100*	9	88
COc1cccc(OCCOc2ccc(/C=C3/SC(=S)NC3=O)cc2)c1	0	5	4
O=C(c1c(O)c2ccccc2oc1=O)C1CCCCC1	48	-3	22
COc1ccc(-c2nc(CSCC(=O)N3CCC4(CC3)OCCO4)c(C)o2)cc1OC	-3	-5	-3
SMILES	RN4220 kill	Mtb hypoxia inh	Sa ugtP lethal
CC(/C=C1\SC(=S)N(CCC(=O)Nc2cccc(C(=O)O)c2)C1=O)=C\c1ccccc1	78	1	86*
O=C(CSc1nc2ccccc2c(=O)n1Cc1ccccc1)Nc1ccc(Br)cc1C(=O)O	76	-2	99*
CCCCCCOc1ccc(CN2CCN(C)CC2)cc1	0	10	86*
O=C(C(=O)c1cc(Br)ccc1O)c1cc(Br)ccc1O	100*	8	100*
CCCCCCCCCCCC(=O)c1c(O)cccc1O	100*	.	100*
CC1=C(C(=O)O)N2C(=O)C(NC(=O)CCCC(=O)O)C2SC1 (stereo not given)	4	-12	10
CN1CCCC1=CC=C1C(=O)N(C)C(=S)N1C	2	5	-2
